MPTP inh – blocks calcium-induced mitochondrial swelling | isolated mouse mitochondria, Ca2+ swelling absorbance, 30 min | 360,000 compounds, 1.4% hits | inhibition, % at 10 µM | AID 602449;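 active = inhibition of 50% or more, scaled per plate between neutral and stimulator controls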;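 also: 0% = DMSO wells given calcium and 100% = 1 mM EGTA wells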
Beta cell apopt – beta cell apoptosis inhibition | protection from apoptosis, % (concentration not given with the values) | AID 435005 | 300,000 compounds, 0.8% hits | INS-1E cytokine-induced death, ATP luminescence, 48 h; percent of positive-control rescue, neutral wells zero;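 active = Every replicate reaches about 75%, or at least half do and their mean reaches it too, limit read from the data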;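 also: 0% = cytokine-treated negative control wells and 100% = positive control rescue; higher means more ATP so stronger rescue from cytokine killing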
Mdm2 MdmX PPI – inhibitors of human Mdm2/MdmX interaction; 330,000 compounds, 3% hits; AID 485346; SaOS-2 split-luciferase Mdm2/MdmX complementation, luminescence; inhibition, % at 8 µM;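 active = inhibition of at least 50% at 8 µM in the primary screen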
Target sequence (O15151 whole entry, looked up): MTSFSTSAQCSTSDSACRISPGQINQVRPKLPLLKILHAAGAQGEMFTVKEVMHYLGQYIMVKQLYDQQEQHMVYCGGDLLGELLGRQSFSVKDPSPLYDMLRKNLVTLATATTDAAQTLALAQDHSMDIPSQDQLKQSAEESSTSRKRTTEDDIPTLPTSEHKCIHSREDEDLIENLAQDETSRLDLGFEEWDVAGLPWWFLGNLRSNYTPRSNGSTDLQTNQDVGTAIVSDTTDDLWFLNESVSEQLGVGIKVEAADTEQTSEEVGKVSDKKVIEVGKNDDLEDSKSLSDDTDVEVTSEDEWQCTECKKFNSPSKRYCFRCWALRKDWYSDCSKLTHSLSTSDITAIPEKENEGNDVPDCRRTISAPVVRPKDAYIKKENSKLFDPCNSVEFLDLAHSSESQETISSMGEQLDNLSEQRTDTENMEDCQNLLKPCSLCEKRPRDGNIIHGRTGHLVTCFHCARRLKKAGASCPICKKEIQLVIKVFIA
Target sequence (Q00987 whole entry, looked up): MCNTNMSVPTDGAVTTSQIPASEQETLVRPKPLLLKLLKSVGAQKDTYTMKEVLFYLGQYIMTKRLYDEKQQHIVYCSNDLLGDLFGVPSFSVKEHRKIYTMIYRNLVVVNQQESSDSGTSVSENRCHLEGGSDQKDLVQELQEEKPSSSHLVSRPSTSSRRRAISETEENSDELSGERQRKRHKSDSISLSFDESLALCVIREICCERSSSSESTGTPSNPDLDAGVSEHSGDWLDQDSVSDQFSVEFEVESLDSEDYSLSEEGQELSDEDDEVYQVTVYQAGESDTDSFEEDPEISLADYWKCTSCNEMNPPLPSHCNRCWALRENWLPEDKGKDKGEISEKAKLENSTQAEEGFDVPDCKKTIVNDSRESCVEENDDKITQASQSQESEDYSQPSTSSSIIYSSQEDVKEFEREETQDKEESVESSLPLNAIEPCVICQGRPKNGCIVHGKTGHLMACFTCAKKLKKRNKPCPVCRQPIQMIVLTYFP
GRIN3A LBD mod – modulators (binders) of human NR3A ligand-binding domain | 340,000 compounds, 2.5% hits | NR3A LBD differential scanning fluorimetry, Tm shift; 0% = protein alone, 100% = glycine-bound protein | AID 1259313 | Tm shift relative to glycine control, % at 25 µM;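 active = melting temperature shift of at least 10% of the positive control shift, at one fixed dose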
Gli-Sufu antag – Gli-Sufu pathway antagonism | Sufu-KO-LIGHT fibroblasts, Gli luciferase reporter luminescence | inhibition, % at 5 µM | 340,000 compounds, 0.74% hits | AID 588413;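 active = inhibition above about 55%, limit read from the data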;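 also: 0% = DMSO-treated cells and 100% = wells with medium but no cells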
CSC inhib – blocks cancer stem cells. cancer stem cell-like cells viability, luminescence. inhibition, % at 7.5 µM. 300,000 compounds, 1.1% hits. AID 2717; in the data active = inhibition above about 75%; tested in HMLE shEcad cells
Starred values were filed as active, the others as inactive; nt = no result given. Shown are actives, neighbours in structure and some others; about 6.6% of the full set was active somewhere.

SMILES | MPTP inh | Beta cell apopt | Mdm2 MdmX PPI | GRIN3A LBD mod | Gli-Sufu antag | CSC inhib
COc1cccc(/C=N/NC(=O)CNC(=O)c2ccc3c(c2)OCCO3)c1O | 0.1 | 14.5 | 20.3 | 1.4 | 0.2 | 10.2
CC1(C(=O)NCc2cccs2)CCN1C(=O)Cc1cccc2ccccc12 (stereo unspecified) | 1.4 | nt | nt | nt | nt | nt
COc1c(C(=O)NNC(=O)c2ccccc2)csc1Br | 0.6 | -3.4 | -4.1 | 12.5* | -40.7 | -3.3
Cc1cccnc1Nc1nc(-c2ccc(O)cc2)cs1 | -0.4 | -0.4 | -170.9 | 29.9* | -71.9 | 32.1
Cc1ccccc1C[n+]1cccc2ccccc21 | -1.5 | 8.9 | -3.5 | 12.9* | 8.7 | -14.9
COc1ccc(/C=C/C(=O)Nc2cc(C(F)(F)F)ccc2Cl)cc1 | 3.0 | -0.3 | 19.5 | 14.8* | 6.2 | -0.8
CCOC(=O)C1(C)CCN1C(=O)c1ccc(OC)c(OC)c1 (stereo unspecified) | -0.8 | nt | nt | nt | nt | nt
Cc1ccc(-c2cc(C(=O)N/N=C/c3cccnc3)n[nH]2)o1 | -0.5 | 4.6 | -10.2 | -0.2 | -4.5 | 23.5
Cc1ccc(N2C(=O)C3C4C=CC(CNC(=S)Nc5cccc(Cl)c5)(O4)C3C2=O)cc1 (stereo unspecified) | 4.3 | 0.9 | -14.6 | 20.3* | -4.5 | 7.7
COCc1cc(C)nc2sc(C(=O)Nc3ccccc3OC)c(N)c12 | 1.8 | 7.4 | -4.5 | 0.7 | -8.7 | 7.5
CCOC(=O)c1nn(-c2ccccc2C)c2nc(Nc3ccccc3)cc(=O)n12 | -0.6 | -1.2 | 3.6 | 13.4* | 2.6 | 1.2
CCCCOc1cccc(C(=O)Nc2ccc(NC(=O)c3ccco3)cc2)c1 | -5.9 | 5.1 | 9.8 | 11.7* | -20.8 | 4.3
COc1ccc(CNC(=O)[C@@H]2CC=C[C@@H]3CCN(C4CCCCC4)C(=O)[C@@H]32)cc1 | 0.6 | -1.8 | 10.9 | -0.3 | 1.0 | -1.2
O=S(=O)(Nc1nc2ccccc2nc1N1CCc2ccccc2C1)c1ccc(Br)cc1 | 1.6 | -3.3 | nt | 10.2* | -64.5 | 36.2
Cc1nc(NC(=O)c2ccc(Cl)cc2)sc1Cc1ccc2c(c1)OCO2 | 0.0 | 22.7 | 36.0 | -2.2 | -23.9 | 78.9*
O=C(NCC1CCN(Cc2ccccc2)CC1)[C@H]1O[C@@H](n2ccc(=O)[nH]c2=O)[C@H](O)[C@@H]1O | -0.1 | nt | nt | nt | nt | nt
CN1C(=O)c2cccc(NC(=O)C3CCCCC3)c2C1=O | -2.1 | -4.0 | -5.9 | -2.6 | 15.0 | 3.7
Cc1nc(C)c(CCNC(=O)c2ccc(C(F)(F)F)cc2)s1 | 1.8 | 0.4 | -10.6 | 16.3* | 0.5 | nt
O=C(/C=C/c1ccccc1O)c1ccccc1 | -1.4 | nt | nt | 1.2 | 0.2 | nt
CCC(c1ccccc1)c1nc(-c2ccccn2)no1 (stereo unspecified) | -2.3 | -6.5 | -3.3 | -0.9 | -36.3 | nt
CN(C)CCCN(C(=O)C1=COCCO1)c1nc2ccc(Br)cc2s1 | -2.0 | -8.4 | 29.7 | -0.8 | 36.3 | -1.8
COc1ccc(OCC(=O)NNC(=O)c2cccs2)cc1 | -1.4 | 2.0 | 10.1 | -2.7 | -2.6 | -4.0
O=C(CSc1nc2ccccc2s1)c1ccc(O)cc1O | 2.0 | -12.6 | -22.2 | 30.2* | -8.0 | 17.7
CCOc1ccc(/C=N/NC(=O)CC(=O)Nc2ccc(Cl)c(Cl)c2)cc1 | 6.0 | -3.6 | 6.7 | 19.5* | 2.1 | 0.9
O=C(Nc1cc(-c2ccccc2)cs1)c1ccco1 | 1.8 | nt | -70.0 | 12.3* | -30.9 | nt
SMILES | MPTP inh | Beta cell apopt | Mdm2 MdmX PPI | GRIN3A LBD mod | Gli-Sufu antag | CSC inhib
O=C(CCl)NC(Cc1ccccc1)C(=O)OCC(=O)c1ccc(-c2ccccc2)cc1 (stereo unspecified) | -1.3 | nt | nt | 4.2 | 24.9 | nt
O=C(NCc1ccc(Cl)cc1)C1CCCN(c2cnccn2)C1 (stereo unspecified) | 0.0 | -7.8 | -3.8 | -3.0 | 21.5 | 9.8
CCC(C)[C@H](NC(=O)[C@@H]1Cc2c([nH]c3ccccc23)C2c3ccccc3C(=O)N21)C(=O)N1CCC[C@@H]1C(=O)O (stereo partly specified) | 0.6 | nt | -10.5 | -1.8 | 0.2 | -4.3
Oc1ccc(/C=N/n2cnn(Cc3ccccc3Cl)c2=S)c(O)c1 | 11.1 | -9.2 | 8.6 | 6.6 | 5.6 | 77.7*
O=C(CN1C(=O)NC(c2ccccc2)(c2ccccc2)C1=O)NC1CCCCC1 | -2.9 | nt | -10.0 | 0.9 | 0.7 | nt
CCCCCCSc1cccc(-c2nc3cc(C)ccn3c2NC2CCCCC2)c1 | 3.4 | 12.9 | 21.0 | -15.2 | 11.9 | 83.3*
C=C(C)C(=O)N1CC2(CC(c3cccc(NC(=O)COc4ccc(Cl)cc4)c3)=NO2)C[C@@H]1C(N)=O (stereo partly specified) | -1.6 | 103.7* | 0.3 | 6.4 | 4.4 | -13.6
O=C(c1cc(-c2ccco2)on1)N1CCN(c2ccccc2)CC1 | -0.9 | -4.8 | 0.8 | -1.7 | -3.3 | 84.4*
CCCCCCSc1cc(-c2nc3cc(C)ccn3c2NCCCC)ccc1OC | 14.8 | 7.6 | 16.1 | -12.6 | 6.0 | 77.2*
COc1ccccc1/C=C/C=N/NC(=O)c1cc(-c2ccc(C)o2)[nH]n1 | 7.1 | 11.6 | 46.1 | 9.7 | -10.2 | 46.7
COc1ccccc1-c1ccc(Nc2cccc(C(C)=O)c2)nn1 | -0.7 | 0.1 | -39.1 | 11.1* | -30.4 | -2.5
COc1cc(/C=C/C(=O)OCC(=O)NCc2ccco2)ccc1OC(F)F | 0.6 | -1.4 | 13.1 | 14.1* | -10.3 | -12.0
Cc1ccccc1NC(=O)COC(=O)c1ccc(C)c(S(=O)(=O)N2CCCCC2)c1 | -0.2 | nt | nt | nt | nt | nt
COC(=O)NC1CC2C=CC1C1C=CC21 (stereo unspecified) | -0.8 | nt | nt | nt | nt | nt
CC(=O)Nc1ccc(NC(=O)COc2ccc([N+](=O)[O-])cc2)cc1 | 0.4 | -0.5 | -23.8 | 0.5 | -2.1 | -11.1
O=C(Nc1cccc(C(F)(F)F)c1)c1cccc(NS(=O)(=O)c2ccc(O)c(C(=O)O)c2)c1 | 3.1 | -12.1 | -9.6 | 31.5* | -3.1 | -6.1
Cc1ccc(C2CC(=O)Oc3cc(C)c(Br)c(C)c32)cc1 (stereo unspecified) | -2.1 | nt | -9.4 | 18.1* | 8.0 | nt
Cn1c(=O)c2c(ncn2CC(=O)NC[C@H]2O[C@@H](n3cnc4c(N)ncnc43)[C@H](O)[C@@H]2O)n(C)c1=O | 9.6 | nt | 15.0 | -1.0 | -12.3 | nt
O=C1c2ccccc2NC(c2ccc(Cl)cc2Cl)N1Cc1ccccc1 (stereo unspecified) | 1.9 | 19.3 | 4.0 | -9.1 | 0.6 | -2.1
OC(CN1CCN(c2ccccn2)CC1)Cn1c2ccc(Cl)cc2c2cc(Cl)ccc21 (stereo unspecified) | 4.9 | 2.5 | 38.7 | 19.2* | -0.1 | 105.3*
COc1cccc(C(=O)/C=C/Nc2ccc(S(=O)(=O)Nc3ccc(C(C)=O)cc3)cc2)c1 | 0.7 | 1.3 | 3.2 | 24.4* | 6.8 | 14.3
COC(=O)[C@@]12CCCN1[C@H](c1ccc(-c3cccc(Cl)c3)c(OC)c1)[C@H]1C(=O)N(C)C(=O)[C@H]12 | 0.1 | 3.0 | 25.9 | -2.4 | -1.6 | -2.2
CC(=O)N/C(=C\c1ccc(F)cc1)C(=O)NC(Cc1c[nH]c2ccccc12)C(=O)O (stereo unspecified) | -1.5 | -2.5 | 13.1 | 13.7* | -1.6 | -4.0
O=C(C1=NOC2(C1)C(=O)Nc1ccccc12)N1CCOCC1 (stereo unspecified) | -1.2 | nt | nt | nt | nt | nt
